Experimental findings from paper PMC4336329 (PLoS ONE, 2015) are described below.

Hit rate of the full screen: of about 310,000 compounds, about 14,000 (4.5%) showed an effect of 50% or more. Effects have a minus sign here. The full list was thinned out, with strong results kept by preference.
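Further: peak tail current of the secondary pulse compared with the same well before compound.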

human ether-à-go-go-related gene (hERG) potassium channel, sequence (Q12809 whole entry, looked up): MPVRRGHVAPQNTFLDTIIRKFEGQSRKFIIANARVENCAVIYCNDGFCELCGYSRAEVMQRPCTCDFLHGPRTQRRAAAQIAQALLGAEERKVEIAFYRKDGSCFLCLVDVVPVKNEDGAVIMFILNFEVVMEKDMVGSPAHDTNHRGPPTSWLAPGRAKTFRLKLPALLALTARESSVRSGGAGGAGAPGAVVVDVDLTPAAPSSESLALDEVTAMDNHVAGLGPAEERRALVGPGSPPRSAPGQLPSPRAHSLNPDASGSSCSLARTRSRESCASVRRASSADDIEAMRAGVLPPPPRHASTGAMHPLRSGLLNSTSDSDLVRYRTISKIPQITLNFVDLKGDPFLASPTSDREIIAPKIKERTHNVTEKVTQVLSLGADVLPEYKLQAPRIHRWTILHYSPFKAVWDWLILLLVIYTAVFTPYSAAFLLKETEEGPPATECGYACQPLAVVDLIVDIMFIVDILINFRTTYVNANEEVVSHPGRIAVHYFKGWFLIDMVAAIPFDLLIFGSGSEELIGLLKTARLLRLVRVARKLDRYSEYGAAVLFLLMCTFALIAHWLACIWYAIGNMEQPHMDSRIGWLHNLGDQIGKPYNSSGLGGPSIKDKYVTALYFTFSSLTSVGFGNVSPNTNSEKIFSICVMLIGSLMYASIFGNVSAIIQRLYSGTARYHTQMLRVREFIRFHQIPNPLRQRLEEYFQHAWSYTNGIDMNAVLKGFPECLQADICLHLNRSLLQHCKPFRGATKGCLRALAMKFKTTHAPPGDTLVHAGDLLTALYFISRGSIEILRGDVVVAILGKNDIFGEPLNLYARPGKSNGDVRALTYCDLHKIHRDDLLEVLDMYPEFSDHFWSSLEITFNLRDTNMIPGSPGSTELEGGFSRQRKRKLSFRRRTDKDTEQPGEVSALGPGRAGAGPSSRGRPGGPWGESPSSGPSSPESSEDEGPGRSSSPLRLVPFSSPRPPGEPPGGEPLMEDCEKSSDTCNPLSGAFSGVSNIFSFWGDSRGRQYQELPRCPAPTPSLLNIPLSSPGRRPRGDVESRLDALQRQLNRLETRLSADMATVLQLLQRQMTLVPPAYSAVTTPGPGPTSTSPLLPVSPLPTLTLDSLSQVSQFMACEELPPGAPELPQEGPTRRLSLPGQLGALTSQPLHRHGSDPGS

The assay has as its target human ether-à-go-go-related gene (hERG) potassium channel (human, UniProt Q12809). Nature of the assay: primary screen, population patch clamp on CHO cells stably expressing hERG; higher = less effect of the substance.
Take `CCOc1ccc(C(=O)NC2CCCCCCC2)cc1`: the “hERG current change (%, negative = inhibition) at 10uM” value turned out to be 4.13%.

As for `O=C(Cc1cccs1)N/N=C\c1ccc(O)cc1`, the “hERG current change (%, negative = inhibition) at 10uM” value is on record as 14.5%.

On to `c1cc(-c2sc(-c3ccncc3)c(-c3ccncc3)c2-c2ccncc2)ccn1`, for which the “hERG current change (%, negative = inhibition) at 10uM” value is -66.6%.

As to `CCC[C@H](CN[C@@H](CNC)[C@H](C)O)NCCc1ccc(OC)cc1`, the “hERG current change (%, negative = inhibition) at 10uM” value was determined as 2.16%.

For the molecule `COCC(C)N1CCC(n2nccc2NC(=O)c2ccccc2Cl)CC1` (stereo not drawn), the “hERG current change (%, negative = inhibition) at 10uM” value is -47.9%.

As to `CCCOc1cccc(C(=O)Nc2ccc3c(c2)OCCO3)c1`, the “hERG current change (%, negative = inhibition) at 10uM” value is reported as 0.786%.

Take `c1csc(CNc2nc3ccccc3n2CCN2CCOCC2)c1`: the “hERG current change (%, negative = inhibition) at 10uM” value is -28%.

As for `CCCN(C#N)c1nc(NCC)nc(NC(C)C)n1`, the “hERG current change (%, negative = inhibition) at 10uM” value was -10.2%.

Turning to `COc1ccc(-c2ncc3ccccn23)cc1`, the “hERG current change (%, negative = inhibition) at 10uM” value is -5.24%.

For `Cc1ccc(S(=O)(=O)N(C)c2ccccc2C(=O)Nc2c(F)cccc2F)cc1`, the “hERG current change (%, negative = inhibition) at 10uM” value is recorded as 3.31%.

Take `CCCC(=O)Nc1ccc2oc(-c3ccncc3)nc2c1`: the “hERG current change (%, negative = inhibition) at 10uM” value is 5.92%.

Regarding `C/C=C/c1ccc(OCC(=O)N2CCc3cc(OC)c(OC)cc3C2)c(OC)c1`, the “hERG current change (%, negative = inhibition) at 10uM” value is -12.4%.

As to `Cc1cc(C)n(CC(=O)N2CCCC(N3CCN(c4ccc(F)cc4)CC3)C2)n1` (stereo not drawn), the “hERG current change (%, negative = inhibition) at 10uM” value stood at -18.1%.

For `Cc1ccc(N2CC(c3nc4ccccc4n3C)CC2=O)cc1` (stereo not drawn), the “hERG current change (%, negative = inhibition) at 10uM” value was -21.5%.

As for `O=C(OCC(=O)N1CCN(C(=O)c2ccco2)CC1)c1cc(-c2ccc(F)cc2)nc2ccccc12`, the “hERG current change (%, negative = inhibition) at 10uM” value is given as -59.4%.

Take `CCCCNC(=O)[C@H]1C[C@H]1[C@@H](O)[C@H](CO)NC(=O)[C@H](COCc1ccccc1)NC(=O)OC(C)(C)C`: the “hERG current change (%, negative = inhibition) at 10uM” value is recorded as 21.5%.

Consider `COc1cccc(CN(C)C(=O)c2cccc(OC3CCN(C4CCCC4)CC3)c2)c1`, for which the “hERG current change (%, negative = inhibition) at 10uM” value is on record as -55.1%.

On to `Cc1ccccc1C(=O)Nc1ccnn1C1CCN(C(=O)c2cnsn2)CC1`, for which the “hERG current change (%, negative = inhibition) at 10uM” value came out at -30.4%.

Regarding `Cc1ccc(C)c(Cn2nnc3c(=O)[nH]c(C(=O)Nc4ccc(F)cc4)nc32)c1`, the “hERG current change (%, negative = inhibition) at 10uM” value turned out to be 28.5%.

Regarding `Cl.O=C(COc1ccc(Cl)cc1)NCCN1CCCC1`, the “hERG current change (%, negative = inhibition) at 10uM” value is -40%.

On to `NC(=O)C1CCN(CCC(=O)Nc2cccc(Cl)c2)CC1`, for which the “hERG current change (%, negative = inhibition) at 10uM” value is reported as 0.151%.

For `CCOc1ccc(CN(C(=O)/C=C/c2ccco2)C2CCS(=O)(=O)C2)cc1` (stereo not drawn), the “hERG current change (%, negative = inhibition) at 10uM” value was -31.6%.

With `Cc1cc(C)n2ncc(-c3cccc(Br)c3)c2n1`, the “hERG current change (%, negative = inhibition) at 10uM” value is on record as 5.79%.

Turning to `CN(C)c1ccc(Sc2nnc(NC(=O)Nc3ccc(Cl)cc3Cl)s2)cc1`, the “hERG current change (%, negative = inhibition) at 10uM” value is on record as 12.2%.

Consider `COc1ccc(OC)c(CNc2ccc([N+](=O)[O-])cc2C)c1`, for which the “hERG current change (%, negative = inhibition) at 10uM” value was 3.55%.

As for `Cc1nn(C(C)(C)C)c(C)c1/C=N/OC(=O)Nc1ccc(Cl)c(Cl)c1`, the “hERG current change (%, negative = inhibition) at 10uM” value is 1.85%.

With `CCOc1ccc(N(CC(=O)Nc2c(C)n(C)n(-c3ccccc3)c2=O)S(=O)(=O)c2ccccc2)cc1`, the “hERG current change (%, negative = inhibition) at 10uM” value is reported as -55.2%.

`Cc1cc(C)cc(NC(=S)NCCCO)c1`: the “hERG current change (%, negative = inhibition) at 10uM” value is on record as -0.803%.

Consider `COCCn1c(SCC(=O)N(C)C2CCS(=O)(=O)C2)nc2ccccc2c1=O` (stereo not drawn), for which the “hERG current change (%, negative = inhibition) at 10uM” value amounted to -12.1%.

Take `OCC1(CCOc2ccccc2)CCN(CCCn2cccn2)CC1`: the “hERG current change (%, negative = inhibition) at 10uM” value is on record as -73.1%.

As for `O=C(/C=C/c1ccco1)NCCCN1CCN(CCCNC(=O)/C=C/c2ccco2)CC1`, the “hERG current change (%, negative = inhibition) at 10uM” value is -43.5%.

As to `CC(CCc1ccccc1)NC(=O)CN1CCN(c2ccccc2)CC1` (stereo not drawn), the “hERG current change (%, negative = inhibition) at 10uM” value was -55.8%.

Regarding `Cl.c1ccc2c(c1)oc1c(Nc3ccc(CN4CCOCC4)cc3)ncnc12`, the “hERG current change (%, negative = inhibition) at 10uM” value is -62%.

For the molecule `O=C1c2ccccc2C(=O)C1(CO)c1ccc(OC(F)F)cc1`, the “hERG current change (%, negative = inhibition) at 10uM” value was 18.3%.

Consider `O=C(N/N=C/c1c[nH]c2ccc(Br)cc12)c1ccn(Cc2ccc(Cl)cc2Cl)n1`, for which the “hERG current change (%, negative = inhibition) at 10uM” value is 6.95%.

In the case of `COc1ccc2sc(N(CCCN(C)C)C(=O)c3ccc(S(=O)(=O)N(C)Cc4ccccc4)cc3)nc2c1.Cl`, the “hERG current change (%, negative = inhibition) at 10uM” value is reported as -16.4%.

On to `Cc1noc(C(C)C)c1C(=O)Nc1ccc(-c2nnc3n2CCCCC3)cc1`, for which the “hERG current change (%, negative = inhibition) at 10uM” value is reported as -4.21%.

On to `CCn1c(SCC(=O)NNC(=O)c2ccccc2)nnc1-c1ccncc1`, for which the “hERG current change (%, negative = inhibition) at 10uM” value was -5.25%.

On to `S=c1[nH]nc(Cc2cccs2)n1-c1ccccc1`, for which the “hERG current change (%, negative = inhibition) at 10uM” value was 16.2%.

For the molecule `Cc1noc2ncnc(N3CCCC3)c12`, the “hERG current change (%, negative = inhibition) at 10uM” value was found to be 5.93%.

Consider `COC(=O)c1scc(C)c1-n1ccc(C(=O)C(=O)N(C)C)c1`, for which the “hERG current change (%, negative = inhibition) at 10uM” value is reported as 5.31%.

`CN1CCN(CCCNCc2cn(CCC#N)c3ccccc23)CC1.O=C(O)C(=O)O`: the “hERG current change (%, negative = inhibition) at 10uM” value was found to be 9.43%.

Take `COc1ccc(C(=O)C2CCN(C(=O)Nc3ccc(C)cc3)CC2)cc1`: the “hERG current change (%, negative = inhibition) at 10uM” value was -9.82%.

As for `CSc1ccc(CN(C)CC(=O)NCc2ccccc2)cc1`, the “hERG current change (%, negative = inhibition) at 10uM” value is -52.5%.

Take `Cc1cc(C(=O)C(C)OC(=O)C2=NNC(=O)CC2)c(C)n1-c1ccc(OC(F)F)cc1` (stereo not drawn): the “hERG current change (%, negative = inhibition) at 10uM” value is given as -73.3%.

As for `COc1ccc(NC(=O)N2C[C@@H]3C[C@@H](C2)c2cccc(=O)n2C3)cc1`, the “hERG current change (%, negative = inhibition) at 10uM” value is reported as 7.74%.

Take `O=C(O)c1ccc(-n2cncn2)c([N+](=O)[O-])c1`: the “hERG current change (%, negative = inhibition) at 10uM” value stood at 11.6%.

With `O=C(NCCc1ccccc1)c1ccc(Cl)cc1[N+](=O)[O-]`, the “hERG current change (%, negative = inhibition) at 10uM” value came to -0.169%.

Turning to `COc1cccc(C(=O)C2=NN(C(C)=O)CC2c2ccco2)c1` (stereo not drawn), the “hERG current change (%, negative = inhibition) at 10uM” value was determined as -15.8%.

Consider `c1ccc(CCNc2ncnc3c2cnn3-c2ccccc2)cc1`, for which the “hERG current change (%, negative = inhibition) at 10uM” value amounted to -40.5%.

With `CCc1ccc(CNCCc2ccccc2F)cc1`, the “hERG current change (%, negative = inhibition) at 10uM” value was -67.7%.

Regarding `Cc1ccc(NC(=O)C[n+]2cc(-c3ccccc3)n3c2CCC3)cc1.[Cl-]`, the “hERG current change (%, negative = inhibition) at 10uM” value is listed as -15.2%.

With `CCOc1ccc(-c2nnc(SCC(=O)N3CCOCC3)o2)cc1`, the “hERG current change (%, negative = inhibition) at 10uM” value is listed as 2.8%.

Take `O=C(O)CN1CCN(CC(=O)O)CCN(CC(=O)O)CCN(CC(=O)O)CC1`: the “hERG current change (%, negative = inhibition) at 10uM” value stood at 7.18%.
